Test results published in PubChem BioAssay (NCATS).
Inconclusive results are not listed. A number with no mark means an inactive call. Calls come from the whole dose curve; as a rule, active = well fitted activation curve with a large enough effect in the main read-out, with a control signal flat (not every such curve was filed as active); inconclusive = small, poorly fitted or top-dose-only effect, or effect the other way, or a change in a side signal; inactive = flat fitted curve, though single readings scatter.

Target: 3',5'-cyclic-AMP phosphodiesterase 4B (Homo sapiens) (UniProt Q07343)
Experiment: qHTS Assay for Inhibitors of PDE-IV (AID 607); note: % of control where 0% means no effect
Settings: HEK293 ACTOne CNG channel cells, membrane potential fluorescence; series mostly up to 22.9 µM; activation (PDE inhibition): at the top concentration
From the text: NIH Chemical Genomics Center [NCGC]
NIH Molecular Libraries Screening Centers Network [MLSCN]
The cyclic nucleotide phosphodiesterases (PDEs) are proteins that catalyze hydrolysis of 3', 5'-cyclic nucleotides, such as cyclic adenosine monophosphate (cAMP) and cyclic guanosine monophosphate (cGMP), to their corresponding 5'-nucleotide monophosphates. These enzymes play an important role in controlling cellular concentrations of cyclic nucleotides and have a central role in a variety of intracellular signaling events. cAMP PDEs are emerging as a promising class of drug targets in asthma and cardiovascular disease therapeutic areas.
There are no commercially available cell-based screening assays for PDE inhibitors: currently biochemical assays are done using pure substrates (cAMP or cGMP) and purified recombinant PDE enzymes. As with other biochemical screens on intracellular targets, false positives and false negatives may result from issues involving cell membrane permeability, cellular metabolism, and the like.
Here we report the development of a cell-based screening assay for cAMP phosphodiesterase (PDE) inhibitors. The assay is based on the BD ACTOne# technology (BD Biosciences) which utilizes a modified cyclic nucleotide-gated channel (CNG) to monitor intracellular cAMP changes in live cells. The CNG channel is localized on the plasma membrane, and opens when the intracellular cAMP level increases, resulting in ion flux and cell membrane depolarization. The influx of cations through the CNG channel can be quantified using membrane potential (MP) dyes. We modified the BD ACTOne technology to allow the detection of PDE inhibitors, and performed an inhibitor screen for PDE-IV, which is expressed endogenously in HEK293 cells. We optimized this assay in homogeneous 1536-well plate assay format for high throughput screening.
NCGC Assay Protocol Summary:
The medium contained 10% FBS (Invitrogen), 2 mM L-glutamine, and 250 ug/ml G418 (Cellgro) and 1 ug/ml puromycin (Clontech). ACTOneTM parental cells (BD Biosciences) were maintained in the same medium without puromycin.
The activity of the CNG channel was measured by BD ACTOneTM membrane potential dye kit (BD Biosciences). Forskolin, a positive control for cAMP activation and RO 20-1724, a PDE inhibitor, were both purchased from Sigma and solublized in DMSO.
Sequence,Parameter,Value,Description
1,Reagent,3 uL,1000 cells/well 1536 TC treated Black plate
3,Compound,0.5 uL,Kalypsys dispense RO 20-1724 100 uM final [A]
4,Reagent,3 uL,BD membrane potential dye
6,Compound,23 nL,Final concentration was 0.7nM to 22.9uM
8,Detector,EX 535 / EM 590 [B],Envision
Footnotes: [A] The stock 2 mM RO 20-1724 PDE inhibitor was made in 10 % DMSO. Parental cell line received 10 uM forskolin + 100 uM RO. [B] Envsion settings: Bottom Excitation 535/20 nm top emission 590/20, gain of 150 and 5 flashes per well.
Keywords: PDE, PDE-IV, cytotoxicity, flourescence, MLSMR, MLSCN, NIH Roadmap, qHTS, NCGC

3',5'-cyclic-AMP phosphodiesterase 4B (Homo sapiens), sequence (Q07343 whole entry, looked up): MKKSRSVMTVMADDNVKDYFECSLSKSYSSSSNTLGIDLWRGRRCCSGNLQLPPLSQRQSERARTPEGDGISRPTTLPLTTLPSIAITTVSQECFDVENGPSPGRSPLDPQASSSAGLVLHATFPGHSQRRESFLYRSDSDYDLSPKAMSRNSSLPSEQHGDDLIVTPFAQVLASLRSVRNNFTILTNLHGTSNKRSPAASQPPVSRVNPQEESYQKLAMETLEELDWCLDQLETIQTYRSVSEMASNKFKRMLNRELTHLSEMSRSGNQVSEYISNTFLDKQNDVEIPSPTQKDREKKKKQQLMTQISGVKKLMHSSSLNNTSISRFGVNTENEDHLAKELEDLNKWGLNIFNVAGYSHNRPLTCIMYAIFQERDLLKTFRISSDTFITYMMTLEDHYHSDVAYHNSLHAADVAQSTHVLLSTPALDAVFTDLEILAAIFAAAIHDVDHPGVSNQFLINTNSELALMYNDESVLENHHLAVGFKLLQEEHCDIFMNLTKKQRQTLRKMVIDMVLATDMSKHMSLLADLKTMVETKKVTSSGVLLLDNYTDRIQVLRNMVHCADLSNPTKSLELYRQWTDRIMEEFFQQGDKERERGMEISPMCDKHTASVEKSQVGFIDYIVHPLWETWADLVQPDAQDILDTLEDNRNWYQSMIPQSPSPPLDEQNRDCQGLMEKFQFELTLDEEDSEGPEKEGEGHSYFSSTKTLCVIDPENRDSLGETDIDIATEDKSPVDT

| Compound | activation (PDE inhibition) [%] |
| --- | --- |
| Cc1ccccc1OC[C@H](O)CO | -0.662 |
| CO[C@H]1[C@@H](OC(N)=O)[C@H](O)[C@@H](Oc2ccc3c(O)c(NC(=O)c4ccc(O)c(CC=C(C)C)c4)c(=O)oc3c2C)OC1(C)C | 6.97 |
| CC(=O)OCC(=O)[C@@]1(O)CC[C@@H]2[C@H]3CCC4=CC(=O)CC[C@]4(C)[C@]3(F)[C@@H](O)C[C@@]21C | 5.34 |
| CC[C@]1(c2ccccc2)NC(=O)N(C)C1=O | -14.1 |
| CC(=O)/C(C)=N\O | -27 |
| CN(C)CCn1nnnc1SCC1=C(C(=O)O)N2C(=O)[C@@H](NC(=O)Cc3csc(N)n3)[C@@H]2SC1 | 2.05 |
| C#C[C@@]1(O)CC[C@@H]2[C@@H]3CCC4=CC(=O)CC[C@@H]4[C@H]3CC[C@]21C | 36.2 |
| CN1C(=O)C[C@H](c2ccccc2)C1=O | 5.67 |
| C[N+]1(C)CCC[C@H]1C(=O)[O-] | -9.35 |
| Cc1cc2ccc(=O)oc2cc1OC[C@@H](O)C(C)(C)O | -0.00276 |
| C[C@H](O)Cn1cnc2c1c(=O)n(C)c(=O)n2C | -1.85 |
| CC(=O)OCC(=O)[C@@]1(O)CC[C@@H]2[C@H]3CCC4=CC(=O)C=C[C@]4(C)[C@]3(F)[C@@H](O)C[C@@]21C | 0.586 |
| CC(C)(CS)C(=O)N1CCC[C@H]1C(=O)O | 8.91 |
| O=C(NC[C@@H](O)CO)c1c(I)c(C(=O)NC[C@@H](O)CO)c(I)c(N(CCO)C(=O)CO)c1I | -13.4 |
| CC(=O)N[C@H](CS)C(=O)O | -23.5 |
| CC[C@H](C)C(=O)O[C@@H]1C[C@H](C)C=C2C=C[C@H](C)[C@@H](CC[C@H]3C[C@@H](O)CC(=O)O3)[C@H]21 | -1.13 |
| C[C@H]1CS(=O)(=O)CCN1/N=C\c1ccc([N+](=O)[O-])o1 | 6.97 |
| C[C@@H](C(=O)O)c1ccc(N2Cc3ccccc3C2=O)cc1 | 8.6 |
| CC(=O)N[C@H]1[C@@H](O[C@@H](C)C(=O)O)[C@H](O)[C@H](CO)O[C@@H]1O | 2.15 |
| FC(F)(F)c1ccccc1-c1ccc2ncnc(NC3CCNCC3)c2c1 | 20.5 |

| Compound | activation (PDE inhibition) [%] |
| --- | --- |
| CO[C@@H]1C=CO[C@]2(C)Oc3c(C)c(O)c4c(O)c(c(C=NN5CCN(C)CC5)c(O)c4c3C2=O)NC(=O)C(C)=CC=C[C@H](C)[C@H](O)[C@H](C)[C@H](O)[C@H](C)[C@H](OC(C)=O)[C@H]1C | -6.91 |
| C[C@H](N[C@@H](C)COc1ccccc1)[C@H](O)c1ccc(O)cc1 | 16.6 |
| CCC(=O)O[C@@]1(C(=O)CCl)[C@@H](C)C[C@@H]2[C@H]3CCC4=CC(=O)C=C[C@@]4(C)[C@]3(F)[C@@H](O)C[C@@]21C | -5.23 |
| C[C@H]1CC[C@]2(OC1)O[C@@H]1C[C@@H]3[C@@H]4CC[C@H]5C[C@@H](O)CC[C@]5(C)[C@@H]4CC(=O)[C@@]3(C)[C@H]1[C@@H]2C | 15.3 |
| CC(C)(C)CC(C)(C)c1ccc(OCOCCOCCO)c(Cc2cc(C(C)(C)CC(C)(C)C)cc(Cc3cc(C(C)(C)CC(C)(C)C)ccc3OCOCCOCCO)c2OCOCCOCCO)c1 | 6.16 |
| C[C@@]12C=CC(=O)C=C1CC[C@H]1[C@H]3CC[C@](O)(C(=O)CO)[C@]3(C)CC(=O)[C@@H]12 | -7.84 |
| O=C(N[C@@H](CO)[C@@H](O)c1ccc([N+](=O)[O-])cc1)C(Cl)Cl | 8.92 |
| Cc1ncc([N+](=O)[O-])n1C[C@H](O)CCl | 6.22 |
| C=C1CC23C[C@H]4[C@@H]5[C@@]6(C)C[C@H](OC(=O)c7ccccc7)[C@@H](OC(C)=O)[C@]57[C@@H]2[C@@H](OC(C)=O)[C@H]1[C@@H](O)[C@H]3[C@H]7N4C6 | 3.35 |
| CC[C@H](C(=O)[C@H](C)[C@H](O)[C@H](C)CCc1ccc(C)c(O)c1C(=O)O)[C@H]1O[C@](CC)([C@@H]2CC[C@@](O)(CC)[C@H](C)O2)C[C@H]1C | -9.66 |
| CO[C@H]1[C@H](O[C@H]2O[C@@H](C)[C@@H](O[C@@H]3C[C@](C)(O)[C@H](OC(=O)CC(C)C)[C@H](C)O3)[C@@H](N(C)C)[C@@H]2O)[C@@H](CC=O)C[C@@H](C)[C@@H](O)/C=C\C=C/C[C@@H](C)OC(=O)C[C@H]1OC(C)=O | 14 |
| O=c1cc(-c2ccc(O)cc2)oc2c([C@H]3O[C@@H](CO)[C@@H](O)[C@@H](O)[C@@H]3O)c(O)cc(O)c12 | 7.42 |
| Cc1ccsc1/C=C\C1=NCCCN1C | -4.82 |
| O=C1O[C@H](CN2CCOCC2)CN1/N=C\c1ccc([N+](=O)[O-])o1 | 1.76 |
| c1ccc2c(c1)CCCc1cc(NCCN3CCOCC3)nnc1-2 | -2.43 |
| Nc1ncnc2c1ncn2[C@@H]1O[C@H](COP(=O)(O)O)[C@@H](O)[C@@H]1O | -0.436 |
| C[C@H](CCC(=O)O)[C@H]1CC[C@@H]2[C@H]3[C@@H](CC[C@@]21C)[C@]1(C)CC[C@H](O)C[C@@H]1C[C@@H]3O | 14.5 |
| O[C@H](c1cc(C(F)(F)F)nc2c(C(F)(F)F)cccc12)[C@H]1CCCCN1 | -13.3 |
| Clc1cnccn1 | 0.954 |
| COc1ccc2c(c1)N(C[C@@H](C)CN(C)C)c1ccccc1S2 | 10.1 |
